The panel holds about 79,000 compounds, 15% with a hit somewhere; the sample as a whole holds those more often. Values without a mark were called inactive. Active and inactive are the calls of the source. No stated cut-off is given here; in the data, active means growth inhibition above about 70%; inactive means the rest.

10 molecules from PubChem BioAssay (NCI) can be followed below.

Assay [1] in a line: NCI Yeast Anticancer Drug Screen. Data for the rad50 strain (AID 155).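 Further: 0% = growth of vehicle-only cultures of the same strain.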 The note with it: S. cerevisiae rad50 strain growth inhibition, active compounds read high. The method in brief:
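Growth of the mutant yeast was measured after compound exposure and referenced to vehicle-treated cultures.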

Assay [2] in a line: NCI Yeast Anticancer Drug Screen. Data for the mec2-1 strain (AID 157). The note with it: S. cerevisiae mec2-1 strain, active compounds read high. The method in brief: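 Readout is yeast growth inhibition, normalised to vehicle-treated controls, in the mec2-1 strain exposed to compound.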
Assay [3] can be described thus: NCI Yeast Anticancer Drug Screen. Data for the sgs1 mgt1 strain (AID 161).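 Further: 0% = growth of cultures given vehicle only.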 The note with it: S. cerevisiae sgs1 mgt1 strain, active compounds read high. The method in brief: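 This yeast growth screen uses a strain with defined DNA-repair lesions; compound-treated growth is compared with vehicle-treated growth.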
Assay [4] in a line: NCI Yeast Anticancer Drug Screen. Data for the cln2 rad14 strain (AID 165).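 Further: 0% = growth equal to vehicle treated cultures.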 The note with it: S. cerevisiae cln2 rad14 strain, active compounds read high. The method in brief: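 Relative to vehicle controls, growth inhibition of compound-treated cln2 rad14 yeast was recorded.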
Assay [5] can be described thus: NCI Yeast Anticancer Drug Screen. Data for the bub3 strain (AID 167). The note with it: S. cerevisiae bub3 mutant strain, active compounds read high. The method in brief:
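Whole-cell yeast assay. The mutant strain was incubated with compounds, and growth inhibition was determined by comparison with vehicle-treated cells.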

A short description of assay [6]: NCI Yeast Anticancer Drug Screen. Data for the mlh1 rad18 strain (AID 175). The conditions noted are these: S. cerevisiae mlh1 rad18 strain growth inhibition, active compounds read high. The method in brief: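 Test agents were incubated with a yeast strain of defined genotype (DNA damage repair defect). Inhibition of growth was derived by comparison with vehicle-exposed cultures.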

Setting [7] is: at 5.0 µM (retest, dose inferred, filed as 0.5).
Where [8] appears, read: at 50.0 µM (retest, dose inferred, filed as 5.0).

Consider `c1ccc(COc2cccc3[nH]ccc23)cc1`, for which the growth inhibition in assay [1] (setting [7]) is -3%; in assay [1] (setting [8]) it was 29%; in assay [1] (at 50.0 µM), 74.4% (active); in assay [2] (setting [7]), -3%; in assay [2] (setting [8]) it was 10%; in assay [2] (at 50.0 µM), 90.2% (active). For the same molecule, the growth inhibition in assay [3] (setting [7]) is -6%; in assay [3] (setting [8]), 5%; in assay [3] (at 50.0 µM) it was 86.6% (active); in assay [4] (setting [7]), -7%; in assay [4] (setting [8]) it was 6%; in assay [4] (at 50.0 µM) it was 88.8% (active). Besides, the growth inhibition in assay [5] (setting [7]) was 3%; in assay [5] (setting [8]) it was 35%; in assay [5] (at 50.0 µM), 83.8% (active); in assay [6] (setting [7]) it was -5%; in assay [6] (setting [8]), 25%; in assay [6] (at 50.0 µM), 95.5% (active).

For `COc1ccc2nc3cc(Cl)ccc3c(Nc3ccc(S(N)(=O)=O)cc3)c2c1`, the growth inhibition was 0% in assay [1] (setting [7]); 17% in assay [1] (setting [8]); 37.5% in assay [1] (at 50.0 µM); 0% in assay [2] (setting [7]); 9% in assay [2] (setting [8]); -11.4% in assay [2] (at 50.0 µM). Besides, the growth inhibition in assay [3] (setting [7]) is 0%; in assay [3] (setting [8]) it was 5%; in assay [3] (at 50.0 µM), -6.05%; in assay [4] (setting [7]) it was 9%; in assay [4] (setting [8]), 3%; in assay [4] (at 50.0 µM) it was -8.25%. Also, the growth inhibition in assay [5] (setting [7]) is -1%; in assay [5] (setting [8]), 2%; in assay [5] (at 50.0 µM), -11.4%; in assay [6] (setting [7]), 1%; in assay [6] (setting [8]), 2%; in assay [6] (at 50.0 µM) it was -6.5%.

As for `O=C(c1ccccc1)c1cn(/N=C\c2ccccc2)c(=O)nc1-c1ccccc1`, the growth inhibition in assay [1] (setting [7]) is -3%; in assay [1] (setting [8]), 61%; in assay [1] (at 50.0 µM) it was 88.5% (active); in assay [2] (setting [7]), -13%; in assay [2] (setting [8]), 96% (active); in assay [2] (at 50.0 µM), 80.2% (active). Moreover, the growth inhibition is 2% in assay [3] (setting [7]); 94% (active) in assay [3] (setting [8]); 90.9% (active) in assay [3] (at 50.0 µM); 11% in assay [4] (setting [7]); 95% (active) in assay [4] (setting [8]); 87.4% (active) in assay [4] (at 50.0 µM). Moreover, the growth inhibition in assay [5] (setting [7]) is 16%; in assay [5] (setting [8]), 97% (active); in assay [5] (at 50.0 µM), 89% (active); in assay [6] (setting [7]), -1%; in assay [6] (setting [8]) it was 95% (active); in assay [6] (at 50.0 µM), 84.5% (active).

`C#CC[N+](CC)(CC)CCNC(=O)CCCCCCCCCCCCCCC`: the growth inhibition in assay [1] (setting [7]) is 97% (active); in assay [1] (setting [8]) it was 99% (active); in assay [1] (at 50.0 µM), 99.5% (active); in assay [2] (setting [7]) it was 81% (active); in assay [2] (setting [8]), 99% (active); in assay [2] (at 50.0 µM), 99.7% (active). Besides, the growth inhibition in assay [3] (setting [7]) was 98% (active); in assay [3] (setting [8]) it was 100% (active); in assay [3] (at 50.0 µM), 99.6% (active); in assay [4] (setting [7]), 51%; in assay [4] (setting [8]), 99% (active); in assay [4] (at 50.0 µM) it was 98.8% (active). Besides, the growth inhibition in assay [5] (setting [7]) is 92% (active); in assay [5] (setting [8]), 99% (active); in assay [5] (at 50.0 µM) it was 99.6% (active); in assay [6] (setting [7]) it was 49%; in assay [6] (setting [8]), 99% (active); in assay [6] (at 50.0 µM), 99.5% (active).

In the case of `O=C(c1ccccc1)c1ccc2c(c1)CCCC2`, the growth inhibition is -4% in assay [1] (setting [7]); -14% in assay [1] (setting [8]); 76.5% (active) in assay [1] (at 50.0 µM); -12% in assay [2] (setting [7]); -23% in assay [2] (setting [8]); 60.2% in assay [2] (at 50.0 µM). The growth inhibition was -5% in assay [3] (setting [7]); -6% in assay [3] (setting [8]); 76.8% (active) in assay [3] (at 50.0 µM); -5% in assay [4] (setting [7]); -48% in assay [4] (setting [8]); 19.6% in assay [4] (at 50.0 µM). Besides, the growth inhibition in assay [5] (setting [7]) is 2%; in assay [5] (setting [8]), 49%; in assay [5] (at 50.0 µM), 69.7%; in assay [6] (setting [7]) it was 0%; in assay [6] (setting [8]), -29%; in assay [6] (at 50.0 µM), 71.4% (active).

With `O/N=C1/C(=C/c2ccc3c(c2)OCO3)CCCC1C(NO)c1ccc2c(c1)OCO2` (stereo not given), the growth inhibition is -2% in assay [1] (setting [7]); 65% in assay [1] (setting [8]); 82.3% (active) in assay [1] (at 50.0 µM); -2% in assay [2] (setting [7]); 3% in assay [2] (setting [8]); 90.5% (active) in assay [2] (at 50.0 µM). Further, the growth inhibition is 4% in assay [3] (setting [7]); 50% in assay [3] (setting [8]); 97% (active) in assay [3] (at 50.0 µM); -5% in assay [4] (setting [7]); 25% in assay [4] (setting [8]); -7.15% in assay [4] (at 50.0 µM). Also, the growth inhibition in assay [5] (setting [7]) is -2%; in assay [5] (setting [8]) it was 51%; in assay [5] (at 50.0 µM) it was 38.4%; in assay [6] (setting [7]), -3%; in assay [6] (setting [8]), 27%; in assay [6] (at 50.0 µM), 97.4% (active).

Consider `CCC(=O)C(=O)CC1CC(c2ccco2)=Nc2ccccc2S1` (stereo not given), for which the growth inhibition was 9% in assay [1] (setting [7]); 97% (active) in assay [1] (setting [8]); -0.45% in assay [1] (at 50.0 µM); 13% in assay [2] (setting [7]); 98% (active) in assay [2] (setting [8]); 5.65% in assay [2] (at 50.0 µM). Also, the growth inhibition in assay [3] (setting [7]) is 28%; in assay [3] (setting [8]), 94% (active); in assay [3] (at 50.0 µM), 22.6%; in assay [4] (setting [7]), 6%; in assay [4] (setting [8]) it was 97% (active); in assay [4] (at 50.0 µM) it was -24.4%. In addition, the growth inhibition was 14% in assay [5] (setting [7]); 96% (active) in assay [5] (setting [8]); 6.35% in assay [5] (at 50.0 µM); 14% in assay [6] (setting [7]); 98% (active) in assay [6] (setting [8]); 18.5% in assay [6] (at 50.0 µM).

In the case of `C=C1CC[C@@H](Br)C(C)(C)[C@]12CCC(C)(O)C(Cl)C2` (stereo not given in full), the growth inhibition is -3% in assay [1] (setting [7]); 34% in assay [1] (setting [8]); 91.7% (active) in assay [1] (at 50.0 µM); 16% in assay [2] (setting [7]); 30% in assay [2] (setting [8]); 93.5% (active) in assay [2] (at 50.0 µM). For the same molecule, the growth inhibition in assay [3] (setting [7]) was 10%; in assay [3] (setting [8]), 44%; in assay [3] (at 50.0 µM), 92.2% (active); in assay [4] (setting [7]), 31%; in assay [4] (setting [8]), 44%; in assay [4] (at 50.0 µM), 90.9% (active). Further, the growth inhibition in assay [5] (setting [7]) is 6%; in assay [5] (setting [8]), 72% (active); in assay [5] (at 50.0 µM), 92% (active); in assay [6] (setting [7]), -25%; in assay [6] (setting [8]) it was 41%; in assay [6] (at 50.0 µM), 91% (active).

For `COc1ccc(NC(=O)CC(=O)n2nc(-c3ccccc3)c(N=Nc3ccc(C)cc3)c2-c2ccccc2)cc1`, the growth inhibition in assay [1] (setting [7]) is 34%; in assay [1] (setting [8]), 34%; in assay [1] (at 50.0 µM) it was 36.9%; in assay [2] (setting [7]), 28%; in assay [2] (setting [8]), 28%; in assay [2] (at 50.0 µM) it was 5.95%. The growth inhibition was 19% in assay [3] (setting [7]); 19% in assay [3] (setting [8]); -6.65% in assay [3] (at 50.0 µM); 20% in assay [4] (setting [7]); 20% in assay [4] (setting [8]); 21% in assay [4] (at 50.0 µM). Further, the growth inhibition in assay [5] (setting [7]) was 27%; in assay [5] (setting [8]) it was 27%; in assay [5] (at 50.0 µM) it was 35.1%; in assay [6] (setting [7]) it was 36%; in assay [6] (setting [8]), 36%; in assay [6] (at 50.0 µM) it was -3.75%.

With `S=C(N/N=C(/c1ccccc1)c1ccccn1)N1CCCCC1`, the growth inhibition in assay [1] (setting [7]) is 58%; in assay [1] (setting [8]), 98% (active); in assay [1] (at 50.0 µM) it was 80.2% (active); in assay [2] (setting [7]), 27%; in assay [2] (setting [8]), 98% (active); in assay [2] (at 50.0 µM), 86.3% (active). The growth inhibition is 66% in assay [3] (setting [7]); 98% (active) in assay [3] (setting [8]); 88.2% (active) in assay [3] (at 50.0 µM); 30% in assay [4] (setting [7]); 97% (active) in assay [4] (setting [8]); 89% (active) in assay [4] (at 50.0 µM). The growth inhibition was 54% in assay [5] (setting [7]); 97% (active) in assay [5] (setting [8]); 90.2% (active) in assay [5] (at 50.0 µM); 83% (active) in assay [6] (setting [7]); 98% (active) in assay [6] (setting [8]); 90.8% (active) in assay [6] (at 50.0 µM).
